# Results filed as inconclusive are left out. Calls of active or inactive are those of the source. The calls were made as follows: active = hit-call score of the fitted dose curve at least 0.9, where 1 is the maximum; inconclusive = response in the unintended direction; inactive = score below 0.9.
# Biological target: AR (gene 367) (UniProt P10275)
# Test: ACEA_AR_antagonist_80hr: ACEA Biosciences xCELLigence Real-Time Cell Analysis on Androgen Receptor Antagonism for Proliferation (AID 2283787)
# Description: ACEA_AR_antagonist is a cell-based, single-readout assay that uses 22Rv1, a human prostate cancer cell line, with measurements taken at 80 hours after chemical dosing in a 384-well plate, although TO5 and TO6 (mc0.srcf) used a 96-well plate. Differences in plate size can be ignored given data normalization.ACEA_AR_antagonist_80hr is one of two assay component(s) measured or calculated from the ACEA_AR assay. It is designed to make measurements of real-time cell-growth kinetics, a form of growth reporter, as detected with electrical impedance signals by Real-Time Cell Electrode Sensor (RT-CES) technology.Data from the assay component ACEA_AR_antagonist_80hr was analyzed in the positive analysis fitting direction relative to DMSO as the negative control and baseline of activity. Using a type of growth reporter, measures of the cells for loss-of-signal activity can be used to understand the signaling at the pathway-level as they relate to the gene AR. Furthermore, this assay endpoint can be referred to as a primary readout, because this assay has produced multiple assay endpoints where this one serves a signaling function. To generalize the intended target to other relatable targets, this assay endpoint is annotated to the nuclear receptor intended target family, where the subfamily is steroidal.
# The xCELLigence system Multi-E-Plate stations were used to measure the time-dependent response to chemicals. Each compound was tested in an eight-point, 1:4 serial dilution series starting at a maximum final concentration of 100 uM. A maximum starting concentration of 0.5% DMSO was present in the 100 uM chemical samples and was diluted along with the test article dilution series. The screen was performed in biological duplicate using two separate, 96-well, E-Plates 96 for each dilution series (n = 2). Positive controls (MG132 and testosterone) and a negative control (assay media) were tested in quadruplicate on each testing plate. […] Reference compounds were tested with 8 concentrations with 1:5 serial dilutions. All screening was carried out by ACEA Biosciences, Inc. (San Diego, CA). 22Rv1 cells purchased from ATCC were maintained in media supplemented with 10% fetal bovine serum (FBS). Before screening, 22Rv1 cells were preconditioned in assay medium. Cells were then detached and seeded in E-Plates 96 in assay medium. After overnight monitoring of growth once every hour, compounds were added to […] cells and remained in the medium until the end of the experiment. Cellular responses were then recorded once every 5 min for the first 5 h, and once every hour for an additional 100 h.
# Chain of AR (gene 367) (P10275 whole entry, looked up): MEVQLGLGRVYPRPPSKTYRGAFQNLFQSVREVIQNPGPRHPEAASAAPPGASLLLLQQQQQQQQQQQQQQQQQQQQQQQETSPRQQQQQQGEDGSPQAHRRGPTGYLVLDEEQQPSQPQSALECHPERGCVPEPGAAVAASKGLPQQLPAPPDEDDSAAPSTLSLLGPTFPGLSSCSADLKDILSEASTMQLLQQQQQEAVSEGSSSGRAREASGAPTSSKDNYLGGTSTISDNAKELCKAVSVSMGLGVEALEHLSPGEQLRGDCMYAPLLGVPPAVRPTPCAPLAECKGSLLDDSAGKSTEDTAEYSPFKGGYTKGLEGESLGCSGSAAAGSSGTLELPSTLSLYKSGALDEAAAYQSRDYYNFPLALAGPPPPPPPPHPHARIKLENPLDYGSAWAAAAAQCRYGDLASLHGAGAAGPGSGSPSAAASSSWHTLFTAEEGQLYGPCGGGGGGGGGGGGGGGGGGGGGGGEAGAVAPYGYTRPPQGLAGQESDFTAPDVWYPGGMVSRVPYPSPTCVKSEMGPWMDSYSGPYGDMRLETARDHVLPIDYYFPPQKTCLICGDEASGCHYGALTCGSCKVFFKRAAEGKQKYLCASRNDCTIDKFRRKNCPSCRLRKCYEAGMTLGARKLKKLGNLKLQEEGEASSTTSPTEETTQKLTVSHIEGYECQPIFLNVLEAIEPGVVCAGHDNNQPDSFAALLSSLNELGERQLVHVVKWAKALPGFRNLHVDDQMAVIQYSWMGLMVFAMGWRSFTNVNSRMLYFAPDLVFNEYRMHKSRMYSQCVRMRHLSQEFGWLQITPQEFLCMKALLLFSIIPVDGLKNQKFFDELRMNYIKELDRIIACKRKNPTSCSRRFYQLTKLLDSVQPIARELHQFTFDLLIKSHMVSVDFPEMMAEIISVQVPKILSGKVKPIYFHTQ
SMILES,outcome,AC50
CCN(CC)c1ccc(C(=C2C=CC(=[N+](CC)CC)C=C2)c2ccc(S(=O)(=O)O)cc2S(=O)(=O)[O-])cc1,inactive,–
c1ccc2[nH]ccc2c1,inactive,–
CCCCCCCCCCCCCCCC(=O)OC[C@H](O)[C@H]1OC(=O)C(O)=C1O,–,7.84 µM (active)
O=C[C@@H](O)[C@H](O)[C@H](O)CO,inactive,–
BrC1CCC(Br)C(Br)CCC(Br)C(Br)CCC1Br (configuration not stated),inactive,–
C[Si](O[Si](C)(C)C)O[Si](C)(C)C,inactive,–
O=Nc1ccc(Nc2ccccc2)cc1,inactive,–
NCCCN1CCOCC1,inactive,–
O=c1cc(-c2ccccc2)oc2cc(O)cc(O)c12,inactive,–
COc1ccc(O)cc1,inactive,–
CCCCC[Si](OCC)(OCC)OCC,inactive,–
CCC/C=C/C=O,inactive,–

# Reference: PubChem BioAssay (EPA / NIEHS)
